# Screening results as filed in PubChem.
# Hits are enriched below; roughly 1.7% of the tested compounds scored in any of these assays.
# CHT allo act: allosterically activates the human high affinity choline transporter; B-score at 10 µM; actives 0.49% (n = 310,000); CHT-expressing cells, membrane potential dye, choline EC20; hits give high values; LV-AA mutant CHT in HEK293 cells; AID 488977;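 active means initial fluorescence not abnormally high and integrated response B-score, plate-corrected, over 3 SD above library mean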
# Target sequence (Q9GZV3 whole entry, looked up): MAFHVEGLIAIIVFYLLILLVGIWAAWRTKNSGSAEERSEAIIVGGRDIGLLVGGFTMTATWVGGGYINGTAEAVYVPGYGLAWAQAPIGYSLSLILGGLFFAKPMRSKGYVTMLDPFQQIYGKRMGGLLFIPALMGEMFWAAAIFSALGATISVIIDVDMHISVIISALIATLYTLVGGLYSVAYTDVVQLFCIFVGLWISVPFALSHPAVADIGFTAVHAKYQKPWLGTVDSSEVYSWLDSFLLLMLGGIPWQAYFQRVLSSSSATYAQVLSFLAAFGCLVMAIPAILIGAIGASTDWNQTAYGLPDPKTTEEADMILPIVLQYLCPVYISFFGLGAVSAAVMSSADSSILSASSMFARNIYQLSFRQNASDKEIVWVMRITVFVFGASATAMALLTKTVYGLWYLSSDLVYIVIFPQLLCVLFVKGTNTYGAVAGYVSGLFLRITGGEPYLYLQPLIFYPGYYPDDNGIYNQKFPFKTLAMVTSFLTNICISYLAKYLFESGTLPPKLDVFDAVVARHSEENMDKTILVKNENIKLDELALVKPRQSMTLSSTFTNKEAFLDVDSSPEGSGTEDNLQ
# H9c2 TAG inh: inhibitors of triacylglycerol accumulation; inhibition, % at 12.5 µM; H9c2 cells, Nile Red lipid (TAG) fluorescence; cells loaded with 200 µM oleic acid; actives 0.66% (n = 230,000);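 active means pattern-corrected inhibition of lipid staining of at least 50% with the nuclear-stain viability signal not falling by more than 50%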;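 further: 0% = DMSO wells and 100% = triacsin C control wells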
# CHT inh: human CHT choline transport inhibition; Q9GZV3; CHT-expressing cells, membrane potential dye, choline response; hits give low values; B-score at 10 µM; actives 0.86% (n = 310,000); AID 488975;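 active means B-score over 3 SD under the library average, and starting fluorescence ratio not unusually high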;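 further: choline stimulus applied at its EC90 after an EC20 pre-addition; B-score computed on integrated fluorescence ratio after choline addition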
# MIN6 prolif: MIN6 beta-cell proliferation induction. actives 0.29% (n = 330,000). proliferation, % at 10 µM. MIN6 cells proliferation, ATPlite luminescence, 48 h; cells starved in 0.2% serum; 100% = growth in 10% serum;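 active means compounds whose signal lies at least 3.5 SD above the mean of all wells on their plate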;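 further: 0% = DMSO-treated cells in low-serum medium and 100% = 10% serum control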
# CHT block conf: confirmation of human choline transporter CHT inhibitors | actives 70% (n = 2,400) | CHT-expressing cells, choline membrane potential dye; LV-to-AA substituted CHT, HEK293 cells | CHT activity remaining % of control (hits give low values), % at 10 µM | AID 493221 | shares compounds with CHT inh;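 active means choline transporter activity left, mean of duplicates at 10 µM, below buffer-only control mean minus 3 SD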;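 further: depolarization triggered by choline at its EC90 following an EC20 pre-addition; 0% = hemicholinium-3 full block and 100% = buffer-only control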
# HEK293 CHT ctr: counter-screen for CHT inhibitors: effect in parental HEK293 cells; membrane potential dye, choline response; active = decrease or increase beyond buffer ±3SD; membrane potential ratio readout (active if shifted either direction beyond buffer ±3SD; no single direction) at 10 µM; shares compounds with CHT inh; actives 4% (n = 2,400);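 further: parental cells lack the transporter so any hit is non-specific; ratio is peak minus trough fluorescence over baseline after EC90 choline challenge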
# An asterisk follows results filed as active; i = inactive; x = no result shown.
SMILES,CHT allo act,H9c2 TAG inh,CHT inh,MIN6 prolif,CHT block conf,HEK293 CHT ctr
COc1ccc(C(=O)NC2CCCCC2)cc1OC1CCN(C(C)C)CC1,i,40.4,-7.74*,0.1,9.8%*,i
COc1ccc(CCNC(=O)Nc2cccs2)c(OC)c1,i,x,i,-0.4,x,x
COc1ccc(/C=C/C(=O)NC2CCCCCCC2)cc1S(=O)(=O)N1CCOCC1,i,x,-7.56*,0.1,19.8%*,i
Cc1cc(C)cc(N2CC(C(=O)OCC(=O)Nc3cc(C)on3)CC2=O)c1 (centres undefined),i,x,i,-4.4,x,x
O=C(N/N=C/c1cn[nH]c1-c1ccc(Cl)cc1)c1ccc([N+](=O)[O-])cc1,i,x,-5.11*,-1.0,59.5%*,i
Cn1c(-c2ccccc2O)cc2ccccc21,i,-7.1,-8.06*,3.6,50.6%*,i
Fc1cccc(Cc2noc(CN3CCC(c4ccncc4)CC3)n2)c1,i,x,-5.6*,-2.0,29.7%*,i
NC(=O)CC(NC(=O)c1ccccc1)c1ccc(N2CCc3ccccc3C2)c([N+](=O)[O-])c1 (centres undefined),i,8.8,-9.49*,-1.4,17.9%*,i
O=c1c2cc(Cl)ccc2[nH]c(=S)n1Cc1cccs1,i,x,i,0.0,x,x
CCOc1ccc(C2NC(=O)NC(C)=C2[N+](=O)[O-])cc1OC (centres undefined),i,8.0,i,-0.1,x,x
O=C(c1cc([N+](=O)[O-])ccc1Cl)N1CCc2ccccc21,i,x,i,-1.4,x,x
CCN(CC)S(=O)(=O)c1cc(C(=O)N2CCc3ccccc32)ccc1Cl,i,0.8,-5.84*,-1.9,66.7%*,i
COc1cc(/C=C2\SC(=Nc3ccccc3OC)NC2=O)ccc1O,i,x,-5.39*,-4.7,i,i
CCc1nnc(NS(=O)(=O)c2ccc(NC(=O)/C=C/c3ccccc3Cl)cc2)s1,i,16.0,-5.57*,-1.1,51.0%*,i
COc1ccc(CC(=O)NCc2ccc(Cl)cc2)cc1S(=O)(=O)N1CCOCC1,x,4.5,x,3.3,x,x
CC(=O)c1cccc(NC(=O)CSc2nc3ccccc3c(=O)n2CCCN2CCOCC2)c1,x,9.7,x,-1.9,x,x
COc1ccc(C(=O)N/N=C/c2sc3ccccc3c2O)cc1,i,x,i,x,x,x
CC1CCCN(CCCNC(=O)c2nn(C)c3c2CSc2ccccc2-3)C1 (centres undefined),i,x,-6.15*,-4.3,23.4%*,i
O=C(Nc1ccccc1C(F)(F)F)c1c(F)cccc1Cl,i,x,i,1.1,x,x
O=C1N=C(N2CCCC2)CN1c1ccccc1,i,x,i,-0.5,x,x
COc1c(C=O)cc2c3c1CCCN3CCC2,i,-0.5,i,-0.5,x,x
O=S(=O)(Nc1ccc(-c2csc(-c3ccccc3)n2)cc1)c1ccc(F)cc1,i,13.7,i,-3.8,x,x
O=C(Cc1ccsc1)N1CCN(S(=O)(=O)c2ccccc2F)CC1,x,-5.5,x,-2.0,x,x
CC1(C)CCCN(C(=O)c2ccc3c(c2NCCO)C(=O)c2ccccc2C3=O)C1,i,x,-7.18*,-1.5,41.9%*,2.56*
O=C(CNc1ccc(Br)cc1)NC(=O)NC1CCCCC1,x,-13.4,x,-3.8,x,x
SMILES,CHT allo act,H9c2 TAG inh,CHT inh,MIN6 prolif,CHT block conf,HEK293 CHT ctr
C/C(=N\N=C(N)N)c1ccc(Cl)cc1Cl,i,13.1,-7.47*,-4.8,15.8%*,i
CC(/C=C1\SC(=S)N(NS(=O)(=O)c2ccccc2)C1=O)=C\c1ccccc1,i,7.5,-5.81*,-5.5,54.8%*,i
COc1ccc2nc(N/C(N)=N/C(=S)Nc3cccc(C)c3)nc(C)c2c1,i,11.6,i,-3.2,x,x
CCOc1ccc(N(CC(=O)Nc2ccc(OC)cc2)C2=NC3CS(=O)(=O)CC3S2)cc1 (centres undefined),i,0.4,i,-0.7,x,x
Oc1c(Br)cc(Br)cc1/C=N/c1nc2c(s1)CCCC2,i,-4.3,-12*,-5.8,57.0%*,i
CCOc1ccc(Nc2cc(C)nc(-n3nc(C)cc3C)n2)cc1,i,-14.3,-6.12*,-3.8,i,i
COc1ccc(OCC(=O)N2CCC3(CC2)CC(=O)c2ccccc2O3)cc1,i,0.3,i,7.8,x,x
CCN1CCn2c3c(c4cccc(C)c42)CCCC31 (centres undefined),i,x,-11.5*,0.6,36.0%*,i
COc1ccc(C(=O)OCC(=O)NC(C)CCc2ccccc2)c(OC)c1 (centres undefined),i,x,-5.73*,-1.7,i,i
COc1ccc(C(C)(O)c2nc(-c3cccc(C(C)C)c3)cs2)cc1 (centres undefined),x,-13.0,x,x,x,x
CCc1nn(CCCC(=O)N2CCc3ccccc3C2)c(=O)c2cc3occc3n12,i,x,-5.68*,1.0,57.9%*,-9.01*
Cc1ccc(S(=O)(=O)NCCC(=O)N2CCC(Cc3ccccc3)CC2)cc1,i,-10.6,i,1.9,i,i
Cc1ccccc1Cn1c(C)c(C(=O)NCCC#N)sc1=O,x,3.0,x,x,x,x
O=C(C[n+]1cccc2ccccc21)c1ccc(Br)cc1,i,7.1,-9.35*,-2.2,25.5%*,i
COc1ccc2c(C(=O)c3ccc(Cl)cc3)n(CCCC(N)=O)[n+]([O-])c2c1,i,17.1,i,-6.7,x,x
CCCn1c(=O)c(C(=O)NCc2ccccn2)c(O)c2ccccc21,i,-0.9,-5.69*,-3.8,i,i
Oc1ccccc1CNc1nc2ccccc2n1CCN1CCCCC1,i,12.2,i,-5.3,x,x
Cc1cc(O)ccc1NS(=O)(=O)c1ccc2c3c(cccc13)C(=O)N2,i,x,-6.52*,-0.3,57.0%*,i
CN1CCN(C(=S)c2cn(CCOc3ccccc3F)c3ccccc23)CC1,i,-0.5,i,-2.5,x,x
C[C@H](CO)N1C[C@H](C)[C@@H](CN(C)S(=O)(=O)c2ccccc2)Oc2c(NS(=O)(=O)c3ccccc3)cccc2C1=O,x,3.3,x,-2.1,x,x
CCc1nn(C(C)C(=O)NCCc2ccccc2)c(=O)c2cc3occc3n12 (centres undefined),i,x,-5.68*,5.4,i,i
CCN(CC)c1ccc(C2C3CCCCC3(O)CCN2CC(=O)N2CCCCC2)cc1 (centres undefined),i,x,-5.91*,-2.6,i,i
CCc1c(C)[nH]c2ccccc2c1=O,i,3.6,-5.22*,-1.8,62.8%*,i
